Most compounds without a hit are left out; they make up all but 4.3% or so of the library.
SMARCA2 act: activators of SMARCA2 function; activation, % at 9.1 µM; hit rate 1% among 370,000; MG213 cells, MMTV-luciferase reporter, dexamethasone, overnight; AID 652017; in the data active means activation above about 7.8%
FGF22 binding: FGF22 (human) thermal shift binding; Q9HCT0; recombinant FGF22 thermal shift, SYPRO orange fluorescence; percent of sucrose octasulfate shift, DMSO zero; activity (Tm shift, normalised), % at 9.99 µM; hit rate 1.5% among 340,000; AID 651658;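 active means mean Tm shift, scaled 0 neutral to 100 positive control, at about 1.3% or above, every replicate too, limit read from the data; inconclusive means no clear call, values can overlap the other calls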
Wnt bcat act: activates Wnt/beta-catenin signaling in a reporter cell assay. activator, plate reader. activation, % at 9.35 µM. hit rate 1.2% among 300,000; in the data active means activation above about 30%, passing the limit was not always enough; inconclusive means no clear call, values can overlap the other calls
MITF act: activators of MITF-driven TRPM1 promoter activity in SK-MEL-5 cells; AID 588334; hit rate 0.75% among 300,000; activation, % at 12.5 µM; SK-MEL-5 TRPM1-promoter luciferase, 24 h; % of positive control, neutral wells = 0;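 active means mean activation of at least 80% with every replicate also reaching 80%; inconclusive means mean reaches 80% but some replicate falls short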
MLL AF4-AF9 inh: inhibitors of human MLL-AF4/AF9 interaction; P42568; AlphaScreen, biotin-AF4 peptide binding to FLAG-AF9; inhibition, % at 10 µM; hit rate 0.47% among 350,000;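 active means every replicate reaching a set inhibition limit, whatever the replicate mean, cut at about 25% in these data; inconclusive means mean inhibition reaches that limit but some replicates miss it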
Target sequence (P42568 whole entry, looked up): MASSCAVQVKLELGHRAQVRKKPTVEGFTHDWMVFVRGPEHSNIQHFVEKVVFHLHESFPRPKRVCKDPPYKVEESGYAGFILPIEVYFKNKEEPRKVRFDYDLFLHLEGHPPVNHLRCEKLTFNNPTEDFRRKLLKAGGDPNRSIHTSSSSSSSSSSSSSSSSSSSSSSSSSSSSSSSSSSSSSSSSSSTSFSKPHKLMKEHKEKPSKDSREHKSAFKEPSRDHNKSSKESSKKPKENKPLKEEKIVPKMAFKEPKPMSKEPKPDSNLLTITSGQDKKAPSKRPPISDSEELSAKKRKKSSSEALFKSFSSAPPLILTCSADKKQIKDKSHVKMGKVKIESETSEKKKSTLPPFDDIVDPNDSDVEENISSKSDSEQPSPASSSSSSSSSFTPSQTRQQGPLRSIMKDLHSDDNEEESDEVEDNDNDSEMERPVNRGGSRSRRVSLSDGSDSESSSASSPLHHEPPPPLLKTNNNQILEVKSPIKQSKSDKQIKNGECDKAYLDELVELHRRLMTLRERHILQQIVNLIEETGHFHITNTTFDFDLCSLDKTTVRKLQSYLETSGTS
esBAF inh: SWI/SNF esBAF complex inhibition; AID 602393; reporter increase, % at 12.5 µM; mouse ES cells, Bmi1-luciferase knock-in reporter, 24 h; 100% = twice the neutral-well signal; hit rate 2% among 350,000; in the data active means activation above about 40%; inconclusive means no clear call, values can overlap the other calls;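 further: a rise in the Bmi1 reporter signal indicates esBAF inhibition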
Ring1 derepress: de-represses Ring1 in mouse ESCs, confirming esBAF inhibition; shares compounds with esBAF inh; mouse ESC E14, Ring1 mRNA RT-qPCR fold change; fold change at 33 µM; 550 tested, under 10 active;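 active means Ring1 gene expression raised more than 2-fold over untreated cells in both replicates at either tested dose; inconclusive means only one replicate above 2-fold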;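 further: Ring1 transcript normalised to actin housekeeping signal by TaqMan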
Fgf4 repress: confirmation of esBAF inhibitors: Fgf4 repression in mouse ESCs; shares compounds with esBAF inh; mouse ESC E14, Fgf4 mRNA qPCR fold change; hits give low values; Fgf4 expression fold change at 33 µM; hit rate 4% among 550; AID 743177;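 active means Fgf4 expression under 0.8 fold of control in both repeat measurements at one or both tested doses; inconclusive means under 0.8 fold in just a single repeat measurement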;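 further: Fgf4 transcript normalised to actin in duplex TaqMan qPCR; cells exposed to compound for 24 h before lysis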
esBAF Bmi1 qPCR: confirmation of esBAF inhibitors: Bmi1 de-repression in mouse ESCs; shares compounds with esBAF inh; mouse ESE14 ES cells, Bmi1 mRNA qPCR fold; hits give high values; fold change at 33 µM; 550 tested, under 10 active; AID 743180;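 active means Bmi1 expression fold change above 6 at either tested concentration, seen in replicate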;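 further: higher fold means more Bmi1 de-repression and stronger esBAF inhibition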
A549 tox SP: kills or reduces viability of A549 cells; shares compounds with esBAF inh; cell viability change % (negative = cytotoxic), % at 25 µM, hits read low; A549 cytotoxicity, plate reader; 550 tested, under 10 active; call rule not given here
HepG2 cytotox SP: cytotoxicity in HepG2 cells | hit rate 4% among 550 | activity change, negative = inhibition, % at 25 µM | AID 743189 | shares compounds with esBAF inh | plate reader; hits give low values; in the data active means activity change below about -50%
HEK293 cytotox SP: kills or reduces viability of HEK293 cells; shares compounds with esBAF inh; AID 743190; hit rate 3% among 550; HEK293 cytotoxicity, plate reader; activity change, negative = inhibition, % at 25 µM, hits read low; in the data active means activity change below about -38%, passing the limit was not always enough
A number is an active result; . = inactive; ? = inconclusive; / = not tested or not shown.

SMILES	SMARCA2 act	FGF22 binding	Wnt bcat act	MITF act	MLL AF4-AF9 inh	esBAF inh	Ring1 derepress	Fgf4 repress	esBAF Bmi1 qPCR	A549 tox SP	HepG2 cytotox SP	HEK293 cytotox SP
COc1ccc(-c2ccc(S(=O)(=O)n3nc(OC(=O)c4cccs4)cc3N)cc2)cc1	.	.	.	.	.	.	/	/	/	/	/	/
O=C(N/N=C/c1cccs1)c1cccc2cc[nH]c12	.	.	.	.	.	57	.	.	.	.	.	.
C[C@@H]1CN([C@H](C)CO)C(=O)c2cc(NS(=O)(=O)c3ccccc3)ccc2O[C@H]1CN(C)C	/	/	/	/	.	.	/	/	/	/	/	/
O=C(CNC(=O)c1ccccc1F)Nc1ccc2c(c1)OCO2	.	.	.	.	.	62	.	.	.	.	.	.
O=C(Nc1ccc2c(c1)oc1ccc(S(=O)(=O)N3CCCC3)cc12)C1CC1	.	/	/	.	/	.	/	/	/	/	/	/
CSc1ccccc1NC(=O)c1ccc(N2CCCC2=O)cc1	.	.	.	.	.	73	.	.	.	.	.	.
COc1ccccc1-c1cnc2c(c1)C(=O)N([C@H](C)CO)C[C@@H](C)[C@H](CN(C)Cc1cncnc1)O2	/	.	/	/	.	.	/	/	/	/	/	/
CCCc1cn(CC[C@@H]2CC[C@H](NC(=O)Nc3ccccc3F)[C@H](CO)O2)nn1	/	.	/	/	.	.	/	/	/	/	/	/
COc1ccccc1C=Cc1ccnc2ccccc12	.	.	.	.	.	82	.	0.49	11	.	.	.
COc1ccc(NC(=O)O/N=C/c2ccccc2)cc1	.	.	38.7	.	.	52.9	.	?	.	.	.	.
Cc1ccc(NC(=O)C2CC3CCC2C3)c(Br)c1 (stereo unspecified)	.	.	.	.	.	73	.	.	.	.	.	.
COc1cc2cnc(-c3ccsc3)cc2cc1OC	.	.	.	.	.	.	/	/	/	/	/	/
COc1cc(SC)ccc1C(=O)NCC1CCCCC1	.	.	.	97.3	.	65.2	.	.	.	.	.	.
COc1cccc(S(=O)(=O)N2C[C@H](O)COC[C@@H]3O[C@@H](CC(=O)Nc4ccccc4)CC[C@H]32)c1	/	.	/	/	.	.	/	/	/	/	/	/
COc1ccc(OCc2cc(C(=O)N(Cc3nccn3C)C(C)C)no2)c2ccccc12	.	.	.	.	.	70	.	.	.	.	.	.
O=C(CCc1nnc(C2(c3ccc(Cl)cc3)CCC2)o1)N1CCCC1	.	.	.	.	.	65.1	.	.	.	.	.	.
C[C@H](CO)N1C[C@H](C)[C@@H](CN(C)S(=O)(=O)c2cn(C)cn2)Oc2c(NS(C)(=O)=O)cccc2C1=O	/	.	/	/	.	.	/	/	/	/	/	/
CCS(=O)(=O)N1Cc2ccccc2CC1C(=O)Nc1cccc(C)c1 (stereo unspecified)	.	.	.	.	.	/	/	/	/	/	/	/
CC(C)c1ccc(CNNC(=O)c2ccccc2)cc1	.	.	.	.	.	70	.	.	.	.	.	.
O=C(Nc1ccc(SC(F)F)cc1)C12CCC(CC1)C2	.	.	.	.	.	56.5	.	?	.	.	.	.
CCOCCCNC(=O)C(c1ccccc1)N(Cc1cccs1)C(=O)c1ccccc1O (stereo unspecified)	.	.	.	.	.	/	/	/	/	/	/	/
CCn1cnc2cc(NCc3ccccc3Cl)ccc21	.	.	.	86.8	.	76.7	.	.	.	.	.	.
O=C(NCCCNC(=O)c1ccccn1)c1ccccn1	.	/	/	.	/	.	/	/	/	/	/	/
COc1ccc(OC)c(N=c2oc3cc(O)ccc3cc2C(N)=O)c1	.	/	/	/	/	.	/	/	/	/	/	/

Screening data: PubChem, several laboratories
